Bioassay records from PubChem BioAssay.
Sampled rows, rich in hits. Any-hit rate of the full collection: about 0.5%.
AddAB inh = less growth of phage-infected E. coli with AddAB; E. coli expressing H. pylori AddAB, absorbance growth; inhibition, % at 11.9 µM; 330,000 compounds, 0.29% hits; AID 435030; in the data active means inhibition above about 12%
Tat export inh = blocks Tat-dependent protein export in E. coli. E. coli MC4100 TorA-mCherry Tat export, fluorescence. inhibition, % at 10 µM. 340,000 compounds, 0.036% hits. AID 488895;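 active means mean replicate inhibition at least 50% and at least half of replicates individually reaching 50%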;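 further: exported cargo escapes ClpAP degradation while cytoplasmic cargo is degraded and loses fluorescence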
E coli growth-1 = counter-screen for AddAB inhibitors: E. coli growth inhibition; E. coli V3065 growth, OD600 absorbance, 18 h; inhibition, % at 11.9 µM; 330,000 compounds, 0.27% hits; AID 449728;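 active means inhibition above the campaign's mean inhibition across all tested compounds plus 3 SD, cut at about 9.9% in these data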;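 further: uninfected addAB+ strain grown without phage in ampicillin broth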
phage Ecoli inh = E. coli growth loss with phage present. growth absorbance. inhibition, % at 11.9 µM. 360,000 compounds, 0.26% hits; in the data active means inhibition above about 11%
E coli growth-2 = blocks Escherichia coli growth | OD600, 23 h; stronger effect = lower value | OD600 absorbance (test concentration not listed) | 330,000 compounds, 0.21% hits | AID 1053175;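 active means OD600 absorbance below the run mean of sample wells minus 3.6 SD, in any replicate, cut at about 0.56 in these data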
AddAB confirm = confirmation screen: growth loss of phage-infected E. coli expressing H. pylori AddAB | E. coli V3065 expressing H. pylori AddAB, T4 phage, OD; T4 phage with gene 2 nonsense mutations | 880 compounds, 64% hits | shares compounds with AddAB inh | AID 488942 | inhibition, % at 11.9 µM;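 active means mean inhibition above a set limit taken from the earlier primary screen, cut at about 13% in these data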;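 further: higher means less bacterial growth since AddAB block lets phage replicate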
RecBCD counter = reduces growth of phage-infected RecBCD+ E. coli, AddAB inhibitor counter-screen | shares compounds with AddAB inh | E. coli V66 + mutant T4 phage, OD growth | inhibition, % at 11.9 µM | 880 compounds, 73% hits;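 active means mean inhibition above the mean of solvent-only control wells plus 3 SD, cut at about 4% in these data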;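 further: optical density read after an 18 h incubation at 37 °C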
Bact viability = counter-screen: bacterial growth inhibition | shares compounds with AddAB inh | bacterial viability, absorbance (AddAB counterscreen) | inhibition, % at 11.9 µM | 880 compounds, 35% hits; in the data active means inhibition above about 25%
RecBCD conf = growth loss of phage-infected V66 E. coli, RecBCD confirmation screen | AID 651982 | 890 compounds, 45% hits | E. coli V66 + T4 2- phage, growth OD | inhibition, % at 11.9 µM | shares compounds with phage Ecoli inh;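 active means mean inhibition over triplicates exceeding the hit threshold derived in the original primary screen, cut at about 11% in these data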
Ecoli viability = inhibits E. coli viability, flagging RecBCD hits as nonselective | shares compounds with phage Ecoli inh | absorbance (OD) growth | inhibition, % at 11.9 µM | 890 compounds, 29% hits; in the data active means inhibition above about 20%;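 further: E. coli strain V66 grown with compound alone and no phage infection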
AddAB counter = growth loss of phage-infected AddAB E. coli, RecBCD counter-screen. inhibition, % at 11.9 µM. 890 compounds, 45% hits. E. coli expressing H. pylori AddAB + T4 phage, OD growth; gene 2 mutant T4, recBCD-deleted host. shares compounds with phage Ecoli inh;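 active means mean inhibition above the solvent-only control wells' mean plus 3 SD, cut at about 22% in these data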;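 further: higher means less bacterial growth from phage killing when AddAB is blocked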
Large screens that a line does not name were inactive (follow-up assays come after a bar, where shown).

CCCCCCNC(=O)c1cn(CC)c2cc(N3CCN(C)CC3)c(F)cc2c1=O	AddAB inh 98.5, Tat export inh 79.4, E coli growth-1 97.1, phage Ecoli inh 98.2, E coli growth-2 0.067 | AddAB confirm 100.8 | RecBCD counter 100.4 | Bact viability 100.7 | RecBCD conf 100.9 | Ecoli viability 102.4 | AddAB counter 101.2
O=C(N[C@H](CO)[C@H](O)c1ccc([N+](=O)[O-])cc1)C(Cl)Cl	AddAB inh 89, E coli growth-1 90, phage Ecoli inh 78, E coli growth-2 0.045 | AddAB confirm 87 | RecBCD counter 86 | Bact viability 85 | RecBCD conf 86 | Ecoli viability 88 | AddAB counter 81
CN(C)C=Nc1nc(-c2ccc3c(c2)OCO3)cs1	none (no result: AddAB inh, Tat export inh, E coli growth-1, phage Ecoli inh)
Cc1ccc(C=C(NC(=O)c2ccccc2)C(=O)NCCc2ccccn2)o1	none (no result: AddAB inh, Tat export inh, E coli growth-1, phage Ecoli inh)
CCc1nnc(NS(=O)(=O)c2ccc(N=Cc3c(C)[nH]n(-c4cccc(Cl)c4)c3=O)cc2)s1	AddAB inh 24, E coli growth-1 16, phage Ecoli inh 11 | AddAB confirm inactive | RecBCD counter 4.8 | Bact viability inactive | RecBCD conf inactive | Ecoli viability inactive | AddAB counter 31
Oc1ccccc1C(Nc1nccs1)c1ccc2cccnc2c1O (stereo not drawn)	AddAB inh 13.1, E coli growth-1 16.7, phage Ecoli inh 12.2 | AddAB confirm inactive | RecBCD counter 11.7 | Bact viability inactive | RecBCD conf inactive | Ecoli viability inactive | AddAB counter inactive
Cc1ccc(C2C3C(=O)N(C)C(=O)C3[C@]3(C)C(=O)N(Cc4ccc(-c5ccccc5)cc4)CC(=O)N23)o1 (stereo partly drawn)	none (no result: AddAB inh, Tat export inh, E coli growth-1, phage Ecoli inh)
CCCCNC(=O)NCC(=O)Nc1ccc(F)c(F)c1	none
Cc1ccc(C=NNc2cc(C)nc(N3CCOCC3)n2)cc1	none (no result: AddAB inh, Tat export inh, E coli growth-1, phage Ecoli inh)
CC(=O)NC(c1cc(F)c2cccnc2c1O)C1CC1 (stereo not drawn)	none
COc1ccc2nc(C=NNC(=O)[C@H](CCSC)NC(=O)OC(C)(C)C)ccc2c1	none (no result: AddAB inh, Tat export inh, E coli growth-1, phage Ecoli inh)
Oc1ccc(Cl)cc1Cc1cc(Cl)ccc1O	AddAB inh 13, E coli growth-1 12, phage Ecoli inh 13, E coli growth-2 0.13 | AddAB confirm inactive | RecBCD counter 14 | Bact viability inactive | RecBCD conf inactive | Ecoli viability inactive | AddAB counter inactive
CCCn1c(=O)c(C(=O)NCCc2ccc(OC)c(OC)c2)c(O)c2ccccc21	none (no result: AddAB inh, E coli growth-1)
CCC(=O)NC(c1ccc(Cl)cc1Cl)c1ccc2cccnc2c1O (stereo not drawn)	AddAB inh 20.1, E coli growth-1 22.3, phage Ecoli inh 22.2 (no result: E coli growth-2) | AddAB confirm 19.9 | RecBCD counter 19.1 | Bact viability inactive | RecBCD conf 15.4 | Ecoli viability inactive | AddAB counter 27.3
Cn1c(=NN=Cc2ccc(N3CCOCC3)cc2)sc2ccccc21	none (no result: AddAB inh, Tat export inh, E coli growth-1, phage Ecoli inh)
O=C(Nc1nnc(-c2cccs2)o1)c1cccc(C(F)(F)F)c1	AddAB inh 20.7, E coli growth-1 12.5, phage Ecoli inh 95.7, E coli growth-2 0.498 | AddAB confirm 15.8 | RecBCD counter 13.7 | Bact viability inactive | RecBCD conf inactive | Ecoli viability inactive | AddAB counter inactive
CCn1nc(C)c(C=NNC(=O)c2ccc3c(c2)OCO3)c1C	none (no result: AddAB inh, Tat export inh, E coli growth-1, phage Ecoli inh)
Cc1cc(NC(c2ccc(Cl)cc2)c2ccc3cccnc3c2O)no1 (stereo not drawn)	AddAB inh 25.1, E coli growth-1 32.6, phage Ecoli inh 22.7 | AddAB confirm 24.7 | RecBCD counter 23.4 | Bact viability inactive | RecBCD conf 13.7 | Ecoli viability inactive | AddAB counter 25.5
CCn1cc(C(=O)Nc2ncccc2O)c(=O)c2cc(F)c(N3CCN(C(=O)c4ccco4)CC3)cc21	AddAB inh 93, E coli growth-1 64, phage Ecoli inh 15, E coli growth-2 0.11 | AddAB confirm 102 | RecBCD counter 4.9 | Bact viability 77 | RecBCD conf inactive | Ecoli viability inactive | AddAB counter 86
COc1ccc(OC)c(NC(=O)Nc2nnc(N3CCCCC3C)s2)c1 (stereo not drawn)	AddAB inh 13, E coli growth-1 13, phage Ecoli inh 13 | AddAB confirm inactive | RecBCD counter 17 | Bact viability inactive | RecBCD conf inactive | Ecoli viability inactive | AddAB counter inactive
Oc1c(Cl)cc(Cl)cc1C=NNC(=S)NC1CC2C=CC1C2 (stereo not drawn)	none (no result: AddAB inh, Tat export inh, E coli growth-1, phage Ecoli inh)
O=c1cnnc(N/N=C/c2ccccn2)[nH]1	AddAB inh 53.3, E coli growth-1 40.6, phage Ecoli inh 41.6 (no result: E coli growth-2) | AddAB confirm 38.4 | RecBCD counter 44.4 | Bact viability 33.9 | RecBCD conf 36.9 | Ecoli viability 46.6 | AddAB counter 47.4
Nc1nc(Cl)nc2c1ncn2C1OC(CO)C(O)C1O (stereo not drawn)	none (no result: AddAB inh, Tat export inh, E coli growth-1)
CCn1cc(C(=O)OC)c(=O)c2ccc(C)nc21	none
CCn1cc(C(=O)O)c(=O)c2cc(F)c(N3CCN(C(=S)NC(=O)c4cc(OC)cc(OC)c4)CC3)cc21	AddAB inh 98, E coli growth-1 98, phage Ecoli inh 97, E coli growth-2 0.083 | AddAB confirm 101 | RecBCD counter 100 | Bact viability 101 | RecBCD conf 104 | Ecoli viability 105 | AddAB counter 106
CCCCCOc1ccc(CSC(=N)N)cc1[N+](=O)[O-]	AddAB inh 13, E coli growth-1 13, phage Ecoli inh 13, E coli growth-2 0.53 | AddAB confirm 15 | RecBCD counter 9.7 | Bact viability inactive | RecBCD conf inactive | Ecoli viability inactive | AddAB counter inactive
COc1cccc(/C=N/Nc2cc(-n3nc(C)cc3-c3ccccc3)ncn2)c1O	AddAB inh 18, E coli growth-1 17 (no result: E coli growth-2) | AddAB confirm inactive | RecBCD counter 8.8 | Bact viability inactive
O=[N+]([O-])c1ccc(N2CCN(Cc3ccccc3)CC2)c2c1no[n+]2[O-]	phage Ecoli inh 11.6 (no result: AddAB inh, Tat export inh, E coli growth-1, E coli growth-2) | RecBCD conf inactive | Ecoli viability inactive | AddAB counter 42.3
O=C1C=C(c2cc(Cl)cc(Cl)c2)CC(c2ccc(F)cc2)C1 (stereo not drawn)	none (no result: AddAB inh, Tat export inh, E coli growth-1, phage Ecoli inh)
Oc1c(C(c2ccccn2)N2CCCCC2)cc(Cl)c2cccnc12 (stereo not drawn)	none
